Screens as filed in PubChem BioAssay.
DNA FID counter = compounds displacing fluorescent DNA intercalator, primary screen, artefact control for HCV NS3 helicase inhibitor project, biochemical, FID fluorescence; DNA fluorescent intercalator displacement; inhibition, % at 7.9 µM; hit rate 0.17% among 290,000; AID 1845, 2009; in the data active = inhibition above about 37%;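 also: 0% = vehicle and 100% = reference compound; higher means more ethidium bromide displaced from hairpin DNA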
RAD54 branch = inhibitors of human RAD54 branch migration, primary screen, biochemical, fluorescence, single point; DNA repair and recombination protein RAD54-like (Homo sapiens), Q92698; RAD54 Holliday junction branch migration, FAM/BHQ fluorescence; hit rate 0.14% among 360,000; AID 602329, 2012; inhibition, % at 10.4 µM;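 active = mean normalized replicate activity at least 40 and at least half of replicates scoring 40 or more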;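 also: 0% = median of neutral control wells and 100% = median of positive control wells; inhibitors cause a drop in the FAM fluorescence signal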
RAD52 inh = RAD52 DNA annealing inhibitors, primary screen, biochemical, FRET, single point, set 2; DNA repair protein RAD52 homolog (Homo sapiens), P43351; recombinant RAD52 DNA annealing, FRET fluorescence; inhibition, % at 18.7 µM; hit rate 0.46% among 360,000;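 active = every replicate showing at least 50% inhibition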
Target sequence (P43351 whole entry, looked up): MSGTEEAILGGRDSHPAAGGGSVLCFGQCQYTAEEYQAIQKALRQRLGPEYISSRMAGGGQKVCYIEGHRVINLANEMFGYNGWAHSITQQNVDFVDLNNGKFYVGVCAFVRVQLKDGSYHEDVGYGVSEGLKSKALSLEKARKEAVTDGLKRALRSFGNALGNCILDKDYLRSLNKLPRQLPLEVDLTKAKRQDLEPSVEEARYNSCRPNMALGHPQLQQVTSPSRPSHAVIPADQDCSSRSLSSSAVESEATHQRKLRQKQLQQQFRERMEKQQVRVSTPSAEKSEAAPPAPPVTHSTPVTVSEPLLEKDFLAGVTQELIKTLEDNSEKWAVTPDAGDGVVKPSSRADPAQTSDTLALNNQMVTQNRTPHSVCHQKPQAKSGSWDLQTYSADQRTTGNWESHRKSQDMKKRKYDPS
miR-122 sensor = miR-122 Renilla sensor signal increase in Huh7, primary screen, miR-122 inhibitor project, cell-based, single point, plate reader; hit rate 0.3% among 340,000; Huh7 miR-122 Renilla luciferase sensor, 48 h; neutral wells = 0, positive control = 100; activation (reporter increase), % at 12.5 µM;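 active = mean replicate activation score at least 90 and every replicate individually at or above 90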;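 also: higher luciferase means less miR-122 activity so hits act as miR-122 inhibitors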
Glyco luc inh = increase of ERlucT glycosylation luciferase signal, primary screen, N-linked glycosylation inhibitor project, D54 ERlucT cells, luminescence, set 2; D54 ERlucT glycosylation luciferase reporter, 24 h; percent of 100 nM tunicamycin response; reporter increase, % at 12.5 µM; hit rate 0.23% among 360,000;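 active = mean luciferase reporter signal, scaled so untreated is 0 and the glycosylation-blocking control 100, at or above a set limit in every replicate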;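 also: luciferase carries N-glycosylation sites so blocking glycosylation raises the light; 0% = median of neutral control wells and 100% = median of 100 nM tunicamycin wells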
CendR NRP1 mod = modulators of CendR peptide binding to NRP-1, primary screen, biochemical, fluorescence polarization, uHTS | inhibition, % at 25 µM | hit rate 0.85% among 360,000 | FAM-RPARPAR peptide binding to NRP-1 | Neuropilin-1 (Homo sapiens), O14786;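 active = inhibition or corrected inhibition above about 18%, plus a signal ratio from 0.5 to 1.5, limit read from the data, passing the limit was not always enough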
The depositor's hits bear a star; / = not tested or not shown; ! = a repeat was not active; [ ] = dose if it differs, or a comment. Only some compounds are listed: those with a hit (about 1.5% of all), similar ones and a draw of the others.

SMILES | DNA FID counter | RAD54 branch | RAD52 inh | miR-122 sensor | Glyco luc inh | CendR NRP1 mod
CCCNC(=O)Nc1ccc2c(c1)OC[C@@H](C)N(CCC(F)(F)F)C[C@@H](C)[C@@H](OC)CN(C)C2=O | / | 3 | -8 | / | / | /
C#CCOCCOCCOCCNc1nc(N2CCN(C(=O)CCCCCCCCCCNC(=O)[C@H](CO)n3cc(CCCSC)nn3)CC2)nc(N2CCN(C(=O)CCCCCCCCCCNC(=O)[C@H](CCCCN)n3cc(CCO)nn3)CC2)n1 | / | -3 | 55* | 15 | -5 | 10
C[C@H](CO)N1C[C@H](C)[C@@H](CN(C)C(=O)CN(C)C)Oc2cc(C#Cc3ccc(F)cc3)ccc2S1(=O)=O | / | 3 | 52* | -2[16.7 µM] | / | /
O=C(Nc1cccc(F)c1)N1C[C@@H]2N[C@H](C1)C2c1ccc(-c2ccccc2F)cc1 (some centres not stated) | / | / | 64*! | / | / | /
CC(=O)Nc1ccc(NC(=O)COC(=O)C2CCCCC2)cc1 | / | -6 | -15 | 5 | 1 | 24*
C[C@@H]1CCCCO[C@H](CN(C)S(=O)(=O)c2cn(C)cn2)[C@H](C)CN([C@@H](C)CO)C(=O)c2cc(NS(=O)(=O)c3ccccc3)ccc2O1 | / | -2 | -125 | 4[16.7 µM] | / | /
CN(C)CCCN(C(=O)c1ccc(S(=O)(=O)N2CCOCC2)cc1)c1nc2cc3c(cc2s1)OCO3 | 25 | 12 | -1 | / | -7 | 18
CCNS(=O)(=O)c1ccc(CCC(=O)O)cc1 | 1 | -10 | -21 | 3 | 1 | 26*
CCn1c(=O)n(CC)c2cc(N3CCCC3)c(NC(=O)c3ccccc3F)cc21 | -26 | -6 | -12 | 4 | 7 | 6
COc1ccc(S(=O)(=O)Nc2ccc3c(c2)C(=O)N([C@H](C)CO)C[C@@H](C)[C@@H](CN(C)C(=O)Nc2ccccc2)OCCCC[C@@H](C)O3)cc1 | / | 12 | / | 9[16.7 µM] | / | /
Cc1onc(-c2ccccc2Cl)c1C(=O)N1CCOC12CCN(c1cccc(F)n1)CC2 | -17 | / | -1 | / | 1 | 18*
C[C@H](CO)N1C[C@H](C)[C@@H](CN(C)Cc2ccc(Cl)c(Cl)c2)Oc2c(NC(=O)c3ccncc3)cccc2C1=O | / | -3 | 3 | 106*![16.7 µM] | -3 | 7
CC1CCC(NC(=O)COC(=O)c2cccnc2Cl)CC1 (configuration not stated) | / | -10 | -2 | -3 | 2 | 24*
COc1ccc(-c2cc(-c3ccc(O)cc3)nc(N)c2C#N)cc1OC | -12 | 1 | -36 | 6 | 27* | 4
COc1cccc(S(=O)(=O)Nc2ccc3c(c2)OC[C@@H](C)N(C(=O)Cc2cccnc2)C[C@@H](C)[C@@H](OC)CN(C)C3=O)c1 | / | / | / | 15[16.7 µM] | / | /
CCNC(=O)C[C@@H]1CC[C@H]2[C@@H](COc3ccc(NC(=O)Nc4c(C)noc4C)cc3C(=O)N2C)O1 | / | 4 | -8 | 6[16.7 µM] | / | /
CO[C@H]1CN(C)C(=O)c2ccc(NC(=O)Nc3cccc(Cl)c3)cc2OC[C@@H](C)NC[C@@H]1C | / | 8 | 24 | 5[16.7 µM] | / | /
COc1cccc(/C=C/C(=O)c2ccc(NC3=NCCCS3)cc2)c1 | 21 | / | 32 | / | 10 | 2
CN(C)CC#Cc1ccc([C@@H]2[C@@H](CO)N3CCCCN(CC4CCOCC4)C[C@H]23)cc1 | / | -18 | 42 | 2[16.7 µM] | / | /
CCN1[C@@H]2Cn3c(ccc(C4=CCCC4)c3=O)[C@H]1[C@@H](C(=O)N[C@H](C)c1ccccc1)[C@@H]2CO | / | 1 | -30 | 6[16.7 µM] | / | /
CC=Cc1ccc2n(c1=O)C[C@H]1[C@H](CO)[C@@H](C(=O)N[C@H](C)c3ccccc3)[C@@H]2N1Cc1cccnc1 (mixture of isomers) | / | / | / | -2[16.7 µM] | / | /
COc1cc(CN2C[C@@H]3N[C@H](C2)C3c2ccc(-c3cccc(OC)c3)cc2)cc(OC)c1 (some centres not stated) | / | / | 59* | / | / | /
C[C@@H]1CN([C@H](C)CO)C(=O)c2cc(NC(=O)Nc3ccccc3)ccc2O[C@@H](C)CCCCO[C@H]1CN(C)S(=O)(=O)c1cccs1 | / | 3 | -6 | -9[16.7 µM] | / | /
Cc1noc(C)c1S(=O)(=O)N(C)C[C@@H]1Oc2ccc(NC(=O)Nc3cccc4ccccc34)cc2CC(=O)N([C@@H](C)CO)C[C@@H]1C | / | 5 | 15 | -8[16.7 µM] | / | /
CCCCN(C)S(=O)(=O)c1ccc(C(=O)Nc2nnc(C3=COCCO3)o2)cc1 | -35 | / | -26 | / | 4 | 30*
SMILES | DNA FID counter | RAD54 branch | RAD52 inh | miR-122 sensor | Glyco luc inh | CendR NRP1 mod
C[C@@H]1CN([C@@H](C)CO)C(=O)Cc2cc(NC(=O)Nc3cccc4ccccc34)ccc2O[C@@H]1CN(C)C(=O)NC1CCCCC1 | / | -12 | 0 | 167*[16.7 µM] | / | /
C[C@@H]1CN([C@@H](C)CO)C(=O)c2cc(NS(=O)(=O)c3cccs3)ccc2O[C@@H](C)CCCCO[C@@H]1CN(C)S(=O)(=O)c1ccc(F)cc1 | / | 5 | -32 | -2[16.7 µM] | / | /
CCOC(=O)N1CCN(C(=O)CCN2C(=O)/C(=C\c3ccc(OC)c(OC)c3)SC2=S)CC1 | / | 12 | -18 | -1 | 1 | -12
O=C1C=C(O)c2cccc3cccc1c23 | -6 | -10 | -63 | / | 5 | 41*
CCc1c(C(=O)NCc2ccccc2Cl)[nH]c(C)c1C(C)=O | -16 | -7 | / | 118* | -3 | -5
COc1cc2ncnc(NCCCN3CCOCC3)c2cc1OC | 76* | / | 7 | / | 2 | 1
Cc1cc(C(=O)CN2C(=O)C3CC=CCC3C2=O)c(C)n1-c1ccccc1 (configuration not stated) | -3 | -6 | / | 22 | -12 | 29*
CC1(OC(=O)C2CCCC2)C(=O)C=C2C=C3CCCCN3C=C2C1=O (configuration not stated) | / | -6 | / | -4 | 2 | 32*
COc1ccc(CCNC(=O)c2ccc(N(C)S(=O)(=O)c3ccc(C)cc3)cc2)cc1 | -25 | / | -1 | / | 2 | 21*
O=C(Nc1ccc(F)cc1)N1[C@@H]2CNC[C@H]1C2c1ccc(-c2ccc(F)cc2)cc1 (some centres not stated) | / | / | 51* | / | / | /
CN(Cc1nc2ccccc2c(=O)[nH]1)C(=O)COc1ccccc1Cc1ccccc1 | / | 6 | -3 | -6 | 0 | 31*
O=C(c1ccccc1)N1CC2(C1)[C@H](c1ccccc1)[C@@H](CO)N2CC1CC1 | / | / | -6 | / | / | /
